Measurements: PubChem BioAssay
Where “and” joins values, the source holds several entries; their conditions need not be identical. Equal values may be shown once. Calls of active or inactive are those of the source. Unless noted, how the calls were made is not given here.

Legend:
[1] = kinase inhibitors against Plasmodium liver-stage infection, cell-based, known kinase inhibitor set, luminescence, hepatoma host viability (AID 624392); settings: Plasmodium liver stage in hepatoma cells, luciferase luminescence, concentration not given here; liver cell % of control: measured here: host liver cell viability; parasite % of control: stronger effect = lower value;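 further: infected cells incubated roughly two days before readout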
[2] = modulators of glucocorticoid suppression of NF-kB, cell-based, luciferase, IL-1B stimulus, dexamethasone (AID 624486); settings: NF-kB luciferase reporter, IL-1B + dexamethasone, luminescence; percent of negative control (+Dex): actives lie on both sides, concentration not given here; z-score: measured here: IL-1B alone, no Dex;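 on percent of negative control (+Dex): 100% = mean signal of vehicle control wells on the plate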
[3] = target: Cellular tumor antigen p53 (Homo sapiens) (UniProt P04637); test: kinase inhibitors altering GFP-p53 stability in HPV16-positive cells, imaging, known kinase inhibitor set, EGFP/DsRed ratio (AID 1053116); settings: stronger effect = higher value; EGFP object count: measured here: GFP-p53 positive objects count;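 further: cells exposed to compounds for 24 h at 37 °C before reading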
Cellular tumor antigen p53 (Homo sapiens), sequence (P04637 whole entry, looked up): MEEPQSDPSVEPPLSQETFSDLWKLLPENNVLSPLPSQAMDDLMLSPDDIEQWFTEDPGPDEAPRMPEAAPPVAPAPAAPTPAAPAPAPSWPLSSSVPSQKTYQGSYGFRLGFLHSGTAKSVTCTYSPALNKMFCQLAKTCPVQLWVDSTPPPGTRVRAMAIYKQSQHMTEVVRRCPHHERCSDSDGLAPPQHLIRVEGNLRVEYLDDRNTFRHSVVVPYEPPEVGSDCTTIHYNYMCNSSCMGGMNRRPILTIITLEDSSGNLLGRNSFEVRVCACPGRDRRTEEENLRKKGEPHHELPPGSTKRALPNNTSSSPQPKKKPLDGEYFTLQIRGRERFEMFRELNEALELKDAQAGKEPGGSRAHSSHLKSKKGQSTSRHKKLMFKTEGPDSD

[4] = IRF3 reporter activation in THP-1 macrophages, cell-based, PMA-stimulated THP-1, luminescence (AID 1053176); settings: PMA-differentiated THP-1, IRF3 reporter luminescence; stronger effect = higher value
[5] = kinase inhibitors altering Pseudomonas killing of worms, whole organism (AID 651566);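 further: tested at 14 µM; sign flipped so higher z means a lower ratio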; settings: C. elegans killed by P. aeruginosa, survival ratio
[6] = activators of macrophage pro-inflammatory response, cell-based, murine, luminescence (AID 652131); settings: murine macrophage pro-inflammatory reporter, stronger effect = higher value
[7] = survival rescue of mitochondrial mutant cells in low glucose, primary screen, MELAS cybrids, Rieske KO mouse fibroblasts, CellTiter-Glo (AID 1508586;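 active means mean z-score across replicates of 1.96 or higher in either the MELAS or the Rieske mutant cell line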;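 further: z relative to plate mean and SD of compound and empty wells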)
[8] = MELAS cybrid survival, CellTiter-Glo 48 h, stronger effect = higher value
[9] = Rieske KO mouse fibroblast survival, CellTiter-Glo 72 h

Structure (SMILES) | liver cell % of control [1] | parasite % of control [1] | percent of negative control (+Dex) [2] | z-score [2] | EGFP object count [3] | EGFP/DsRed ratio [3] | fraction signal [4] | z-score [5] | z-score [6] | z-score [7, 8] | z-score [7, 9]
O=C1NC(=NCc2ccccc2)SC1=Cc1ccc2ncccc2c1 | 99.5% | 34.9% (inactive) | 92.5% (inactive) | -0.26 | 7 | 0.173 (inactive) | -0.003 (inactive) |  |  |  | 
Cn1cc(C2=C(c3cccc(Cl)c3)C(=O)NC2=O)c2ccccc21 | 109% | 69.6% (inactive) | 106% (inactive) | 0.59 | 5 | 0.137 (inactive) | 0.0035 (inactive) |  |  |  | 
CN(C)CCCNc1nccc(-c2c(-c3ccc(F)cc3)nn3cc(C(F)(F)F)ccc23)n1 | 98.2% | 96.1% (inactive) | 93.5% (inactive) | 0.05 | 4 | 0.104 (inactive) | -0.008 (inactive) | 0.5 (inactive) | 2.64 (inactive) | 0.443 (inactive) | -0.332
CS(=O)(=O)CCn1c(=O)c(Oc2ccc(F)cc2F)cc2cnc(NC3CCOCC3)nc21 | 122% | 63% (inactive) | 99% (inactive) | 0.47 | 2 | 0.0579 (inactive) | 0.0015 (inactive) |  |  |  | 
Nc1c(C(=O)c2cccc(CCS(N)(=O)=O)c2)cnn1-c1ccc(F)cc1 | 92.4% | 53.8% (inactive) | 105% (inactive) | 0.275 | 2 | 0.0563 (inactive) | 0.0055 (inactive) |  |  |  | 
O=C1Nc2ccccc2/C1=C1\CCc2cc(O)ccc21 | 77.7% | 108% (inactive) | 114% (inactive) | 1.81 | 8.5 | 0.108 (inactive) | -0.013 (inactive) | -1.72 (inactive) | 3.73 (inactive) | -0.0823 (inactive) | -0.0427
Cn1cc(C2=C(c3cn(C)c4ccc(N)cc34)C(=O)NC2=O)c2ccccc21 | 95.1% | 36.7% (inactive) | 98% (inactive) | 0.385 | 11 | 0.25 (inactive) | -0.0115 (inactive) |  |  |  | 
Cc1[nH]n(-c2ccccc2)c(=O)c1C(=O)c1ccccc1 | 103% | 53.4% (inactive) | 97% (inactive) | 0.12 | 5 | 0.115 (inactive) | -0.0005 (inactive) |  |  |  | 
Cn1c(=O)c(Oc2ccc(F)cc2F)cc2cnc(NC3CCS(=O)(=O)CC3)nc21 | 106% | 43.3% (inactive) | 97.5% (inactive) | 0.51 | 5 | 0.324 (inactive) | 0.001 (inactive) |  |  |  | 
Cn1cc(C2=C(c3c4n(c5ccccc35)CCCC4)C(=O)NC2=O)c2ccccc21 | 77.8% | 85.7% (inactive) | 100% (inactive) | 0.55 | 5.5 | 0.0663 (inactive) | 0.0055 (inactive) |  |  |  | 
Nc1c(C(=O)c2cccc(-c3ccncc3)c2)cnn1-c1ccc(F)cc1 | 101% | 36.5% (inactive) | 95.5% (inactive) | 0.895 | 2 | 0.219 (inactive) | -0.003 (inactive) |  |  |  | 
CC(C)=Cc1cccc2[nH]c(O)c(N=Nc3ccc(S(N)(=O)=O)cc3)c12 | 77.9% | 247% (inactive) | 109% (inactive) | 1.89 | 21.5 | 0.593 (inactive) | 0 (inactive) | -0.155 (inactive) | 0.183 (inactive) | 0.633 (inactive) | 0.0676
Cc1ccc2c(c1)c(C1=C(c3cn(C)c4ccccc34)C(=O)NC1=O)cn2C | 83% | 41.7% (inactive) | 102% (inactive) | -1.36 | 174 | 0.907 (active) | -0.003 (inactive) |  |  |  | 
CN1CC2Cc3c(C4=C(c5cn(C)c6ccccc56)C(=O)NC4=O)c4ccccc4n3CC2C1 (stereo not given) | 79.3% and 90.1% | 36.7% (inactive) and 27% (inactive) | 98.5% (inactive) | -0.62 and -0.215 | 2.5 and 3.5 | 0.0121 (inactive) and 0.0134 (inactive) | -0.005 (inactive) and -0.0135 (inactive) |  |  |  | 
Fc1ccc(-c2cc(C3CNNC3c3ccccn3)ccn2)cc1 (stereo not given) | 162% | 60.9% (inactive) | 81% (inactive) | -1.07 | 3 | 0.0511 (inactive) | -0.0065 (inactive) | 0 (inactive) | -0.015 (inactive) | 0.213 (inactive) | -0.249
COc1ccc2c(C3=C(c4cn(C)c5ccccc45)C(=O)NC3=O)cn(C)c2c1 | 79.3% | 31.4% (inactive) | 113% (inactive) | -1.48 | 66 | 0.456 (inactive) | -0.007 (inactive) |  |  |  | 
Nc1c(C(=O)c2cccc(OCC(O)CO)c2)cnn1-c1ccc(F)cc1 (stereo not given) | 125% | 58.2% (inactive) | 110% (inactive) | 1.27 | 1.5 | 0.00398 (inactive) | -0.0115 (inactive) |  |  |  | 
O=C1NC(=NCC(CO)c2ccccc2)SC1=Cc1ccc2ncccc2c1 (stereo not given) | 106% | 72.5% (inactive) | 86% (inactive) | -0.105 | 0.5 | 0.00131 (inactive) | 0.006 (inactive) |  |  |  | 

Structure (SMILES) | liver cell % of control [1] | parasite % of control [1] | percent of negative control (+Dex) [2] | z-score [2] | EGFP object count [3] | EGFP/DsRed ratio [3] | fraction signal [4] | z-score [5] | z-score [6] | z-score [7, 8] | z-score [7, 9]
Cn1cc(C2=C(c3cn(CCO)c4ccccc34)C(=O)NC2=O)c2ccccc21 | 89.7% | 54.6% (inactive) | 124% (inactive) | -1.11 | 25 | 0.285 (inactive) | -0.0245 (inactive) |  |  |  | 
Cn1cc(C2=C(c3cn(-c4ccccc4)c4ccccc34)C(=O)NC2=O)c2ccccc21 | 108% | 63.3% (inactive) | 99% (inactive) | 0.65 | 3 | 0.0255 (inactive) | 0.01 (inactive) |  |  |  | 
Nc1c(C(=O)c2cccc(-c3ccc[n+]([O-])c3)c2)cnn1-c1ccc(F)cc1F | 105% | 45.9% (inactive) | 101% (inactive) | 0.065 | 3.5 | 0.063 (inactive) | -0.0155 (inactive) |  |  |  | 
Nc1c(C(=O)c2ccc(CCCN3CCOCC3)cc2)cnn1-c1ccc(F)cc1 | 119% | 61% (inactive) | 106% (inactive) | 0.435 | 2 | 0.0463 (inactive) | 0.001 (inactive) |  |  |  | 
COc1cc(F)c(F)cc1C(=O)c1cnc(NC2CCN(S(C)(=O)=O)CC2)nc1N | 107% | 392% (inactive) | 79% (inactive) | -1.08 | 1 | 0.11 (inactive) | -0.003 (inactive) |  |  |  | 
O=[N+]([O-])c1ccc2c(c1)C(c1ccccc1Cl)=Nc1c(n[nH]c1-c1cccnc1)N2 | 237% | 4.98% (inactive) | 102% (inactive) | -0.45 | 8 | 0.194 (inactive) | 0.01 (inactive) |  |  |  | 
COc1cccc(C2=C(c3cn(C)c4ccccc34)C(=O)NC2=O)c1 | 216% | 15.4% (inactive) | 110% (inactive) | -0.735 | 9.5 | 0.204 (inactive) | -0.003 (inactive) |  |  |  | 
CC(C)c1ccc2c(N=Nc3ccc(S(N)(=O)=O)cc3)c(O)[nH]c2c1 | 93.4% | 160% (inactive) | 94% (inactive) | 0.03 | 4 | 0.177 (inactive) | -0.0065 (inactive) | 0.635 (inactive) | -0.919 (inactive) | -0.58 (inactive) | -0.254
Cn1cc(C2=C(c3c4n(c5ccccc35)CCNC4)C(=O)NC2=O)c2ccccc21 | 79.3% | 40.6% (inactive) | 97.5% (inactive) | -0.32 | 25 | 0.0526 (inactive) | -0.007 (inactive) |  |  |  | 
CCCn1cc(C2=C(c3cn(C)c4ccccc34)C(=O)NC2=O)c2ccccc21 | 101% | 78.5% (inactive) | 102% (inactive) | 0.09 | 17.5 | 0.158 (inactive) | 0.0035 (inactive) |  |  |  | 
Cn1cc(C2=C(c3cn(CCCCCO)c4ccccc34)C(=O)NC2=O)c2ccccc21 | 97.8% | 31.3% (inactive) | 101% (inactive) | -1.23 | 18.5 | 0.347 (inactive) | -0.0115 (inactive) |  |  |  | 
COc1cccc(C2=C(c3cn(C)c4cc(F)ccc34)C(=O)NC2=O)c1 | 128% | 31.5% (inactive) | 114% (inactive) | 0.535 | 7 | 0.327 (inactive) | 0.0095 (inactive) |  |  |  | 
Cc1cccc2c(C3=C(c4cn(C)c5ccccc45)C(=O)NC3=O)cn(C)c12 | 91.7% | 45.3% (inactive) | 98.5% (inactive) | -1.08 | 24 | 0.241 (inactive) | -0.0115 (inactive) |  |  |  | 
O=C1NC(=NCCc2ccccc2F)SC1=Cc1ccc2ncccc2c1 | 108% | 44.4% (inactive) | 99% (inactive) | 0.18 | 12.5 | 0.349 (inactive) | -0.0025 (inactive) |  |  |  | 
CN1CCN(CC#Cc2cccc(C(=O)c3cnn(-c4ccc(F)cc4)c3N)c2)CC1 | 96.5% | 46.3% (inactive) | 104% (inactive) | 0.495 | 3.5 | 0.0523 (inactive) | 0.0015 (inactive) |  |  |  | 
COc1cc[nH]c1C=C1C(=O)Nc2ccc([N+](=O)[O-])c(N3CCC(O)C3)c21 (stereo not given) | 102% | 15.7% (inactive) | 29.5% (active) | -7.83 | 3.5 | 0.0609 (inactive) | -0.018 (inactive) |  |  |  | 
O=C1NC(=NCCc2cccc(Cl)c2)SC1=Cc1ccc2ncccc2c1 | 131% | 170% (inactive) | 89.5% (inactive) | -0.11 | 15 | 0.216 (inactive) | -0.0025 (inactive) |  |  |  | 
